Screens deposited in PubChem by several laboratories.
A selection: hits, their analogues and other compounds. The true share with any hit is near 1.2%.
Furin inhibitor – human furin inhibition. P09958. purified furin, fluorogenic substrate cleavage. inhibition, % at 20 µM or 30 µM. 220,000 compounds, 0.061% hits; in the data active means inhibition above about 25%
p97 inhibitor – blocks human p97 ATPase activity; recombinant p97 ATPase, Kinase-Glo ATP luminescence, 3 h; inhibition, % at 8 µM; 220,000 compounds, 0.42% hits; in the data active means inhibition above about 15%;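 further: 0% = DMSO vehicle and 100% = wells lacking enzyme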
FAS TE block – blocks the thioesterase domain of human fatty acid synthase. P49327. recombinant FAS-TE, OMFH fluorogenic substrate, fluorescence endpoint. inhibition, % at 15 µM. 360,000 compounds, 0.67% hits;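 active means compounds whose normalised, plate-corrected inhibition of enzyme fluorescence in the single-dose primary screen is 50% or more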;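 further: 0% = DMSO with enzyme and 100% = substrate without enzyme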
UBC9 SUMO inh – blocks human SUMOylation mediated by UBC9; P63279; HTRF SUMOylation assay, SAE1/SAE2 + UBC9, in vitro; inhibition, % at 35 µM; 290,000 compounds, 0.36% hits; in the data active means inhibition above about 50%, passing the limit was not always enough
Target sequence (P63279 whole entry, looked up): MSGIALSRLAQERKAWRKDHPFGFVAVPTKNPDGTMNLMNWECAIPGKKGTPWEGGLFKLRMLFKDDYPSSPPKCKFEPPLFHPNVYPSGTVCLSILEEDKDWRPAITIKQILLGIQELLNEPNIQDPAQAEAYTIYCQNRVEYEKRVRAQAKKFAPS
PKD1 kinase inh – PKD1 (human) kinase inhibition | AID 797 | inhibition, % (concentration not given with the values) | 200,000 compounds, 0.056% hits | PKD1 kinase fluorescence polarization assay; in the data active means inhibition above about 50%
Redox H2O2 prof – compounds producing H2O2 with reducing agent – biochemical, NIH compound library profiling, artefact control for MLSCN library redox annotation, primary screen. DTT-dependent redox cycling H2O2, phenol red/HRP absorbance; 100% = 100 µM peroxide control, 0% = buffer. activation, % at 10 µM. 200,000 compounds, 0.03% hits;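 active means activation of at least 50% relative to the plate's high and low controls in the primary single-dose screen; inactive means activation below 50%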;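 further: compound incubated with DTT at 0.8 mM final as the reducing agent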
FAS-TE inh conf – FAS thioesterase (human) inhibition, confirmation; shares compounds with FAS TE block; recombinant FAS-TE, OMFH fluorogenic substrate, fluorescence; inhibition, % at 15 µM; 2,300 compounds, 45% hits; AID 624325;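 active means compounds inhibiting the enzyme by at least 50% at 15 µM in any one of the replicates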;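 further: 0% = enzyme with DMSO only and 100% = wells lacking enzyme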
* marks the source's active call; other numbers are inactive results; ? = inconclusive; . = no result shown.

SMILES	Furin inhibitor	p97 inhibitor	FAS TE block	UBC9 SUMO inh	PKD1 kinase inh	Redox H2O2 prof	FAS-TE inh conf
CCOC(=O)[C@]12CCCC=C1N(Cc1ccc(Cl)cc1Cl)C(=O)[C@H](CC(=O)NCC1CCCCC1)C2	.	.	15	.	.	.	.
CC[C@@]1(c2cccc(C)c2)C(=O)N(C(=O)OC)N1C(=O)OC	.	.	79*	4	.	.	70*
CCn1c2ccccc2c2cc(NC(=O)c3ccc(C)c([N+](=O)[O-])c3)ccc21	-11	3	52*	-2	-5	1	-2
CCN(C(=O)COC(=O)c1cc([N+](=O)[O-])ccc1N1CCOCC1)C1CCS(=O)(=O)C1 (configuration not stated)	.	.	4	.	.	.	.
CC(Oc1cccc([N+](=O)[O-])c1)C(=O)NCCC1=CCCCC1 (configuration not stated)	.	.	72*	.	.	.	38
COC(=O)[C@]1(Cc2ccccc2)N[C@H](c2ccc(-c3ccc(F)cc3)cc2)[C@@H]2C(=O)N(C)C(=O)[C@@H]21	.	.	85*	.	.	.	28
O=C(Nc1nnc(-c2ccc(F)cc2)o1)c1cccc([N+](=O)[O-])c1	-25	2	56*	-7	-6	0	54*
COc1ccc2cc3cc(C(=O)N4CC(C)CC(C)C4)oc3nc2c1 (configuration not stated)	.	.	69*	7	.	.	75*
CC(C)(C)C(=O)c1c(N)[nH]c(C(=O)c2ccccc2)c1-c1ccc(C(F)(F)F)cc1	.	.	0	.	.	.	.
O=C(C[C@H]1C[C@H](C(=O)N2CCOCC2)[C@@]2(CCC3CCCC3)c3[nH]c4cc(-c5ccco5)ccc4c3CCN2C1=O)NCCc1ccccn1	.	.	64*	.	.	.	71*
COc1ccc2oc(=O)c(-c3nnc(NCc4ccco4)s3)cc2c1	-12	6	-17	?	-10	4	.
CC(=O)N1CCN(CCS(=O)(=O)c2ccc(Br)cc2)CC1	.	.	-6	.	.	.	.
Cc1ccc(S(=O)(=O)N2CCOCC2)cc1C(=O)Nc1ccncc1	.	.	-9	.	.	.	.
Cc1ccc(C)n1-c1ccc(C(=O)N/N=C/c2ccncc2)cc1	-7	6	-2	4	0	0	.
Cc1ccc(S(=O)(=O)N2[C@@H](c3cccc(Cl)c3)C(C(=O)O)=CC[C@H]2c2ccc(Cl)cc2)cc1	.	.	21	.	.	.	.
CC1Cc2cc(-c3csc(NC(=O)Cc4cccs4)n3)ccc2N1S(C)(=O)=O (configuration not stated)	-27	4	51*	6	0	1	53*
C[C@@H]1C(c2ccc(F)cc2)=NN(c2ccccc2)[C@H]1C(=O)N1CCOC1=O	.	.	12	.	.	.	.
Cc1csc(N(C(=O)CCNC(=O)c2ccc([N+](=O)[O-])cc2)c2ccccc2)n1	-9	5	72*	10	-6	0	78*
COc1ccc([C@@H]2[C@@H]3C(=O)N(C(C)(C)C)C(=O)[C@@H]3[C@]3(CC(C)C)C(=O)N(c4cccc(Br)c4)C(=O)N23)cc1	.	.	58*	-4	.	.	40
COc1ccc(-c2csc(C(NC(C)=O)c3ccc(F)c(F)c3)n2)cn1 (configuration not stated)	.	.	3	.	.	.	.
O=C(O)c1ccc(Nc2nc(-c3ccc([N+](=O)[O-])cc3)nc3ccccc23)cc1	.	.	55*	2	.	.	7
COc1ccc2[nH]c3c(c2c1)CCN1C(=O)C(CC(=O)NCC24CC5CC(CC(C5)C2)C4)C[C@H](C(=O)N2CCOCC2)[C@@]31CCC1CCCC1 (some centres not stated)	.	.	80*	.	.	.	15
Cc1cccn2c(=O)c(C=O)c(N3CCSCC3)nc12	-14	2	1	17	.	.	.
COc1ccc(NC2=Nc3ccccc3N3C2=Nc2c(c(C)nn2-c2ccc(C)cc2)C3c2cccnc2)cc1 (configuration not stated)	-20	5	70*	14	-2	2	9
O=C(C[C@H]1C[C@H](C(=O)N2CCOCC2)[C@@]2(CCC3CCCC3)c3[nH]c4ccc(Cl)cc4c3CCN2C1=O)NCC12CC3CC(CC(C3)C1)C2	.	.	82*	.	.	.	2
SMILES	Furin inhibitor	p97 inhibitor	FAS TE block	UBC9 SUMO inh	PKD1 kinase inh	Redox H2O2 prof	FAS-TE inh conf
O=C(CN1C(=O)S/C(=C\c2ccccc2)C1=O)NNC(=O)c1ccccc1O	-7	4	23	.	-1	0	.
CCC(C)c1ccc(NC(=O)Nc2cnccn2)cc1 (configuration not stated)	.	.	0	-9	.	.	.
O=S(=O)(Nc1ccc(-c2cn3c(n2)SCC3)cc1)c1cc(F)ccc1F	.	.	-4	.	.	.	.
O=C(NCCCCc1ccccc1)c1cccc([N+](=O)[O-])c1	-27	2	54*	3	-13	0	65*
COc1cc(/C=C2\CCCc3c2nc2ccccc2c3C(=O)O)cc(Br)c1O	.	.	-2	0	.	.	.
C[C@@H]1CCCCO[C@H](CN(C)C(=O)Nc2cccc3ccccc23)[C@@H](C)CN([C@H](C)CO)C(=O)c2cc(NC(=O)c3ccccc3)ccc2O1	.	.	78*	.	.	.	0
COc1ccc2sc(-c3ccc(S(C)(=O)=O)cc3)c(-c3ccc4c(c3)OCCO4)c2c1	.	.	57*	.	.	.	22
Cc1ccc2c(C)nc(/N=C(\N)NC(=O)N3c4ccccc4Sc4ccccc43)nc2c1	-29	3	64*	12	0	0	4
CC(C)c1ccc(/C=N/Nc2cc(N3CCOCC3)nc(N3CCOCC3)n2)cc1	-2	5	89*	-9	3	0	90*
CC(=O)c1cc(C#N)c(SCCC(C)C)nc1C	-20	1	56*	-29	-13	0	48
COc1ccc(S(=O)(=O)NC(=O)C2(C)CCN2C(=O)C2(c3ccccc3)CC2)cc1 (configuration not stated)	.	.	-12	.	.	.	.
O=C(Cn1nc2ccccc2n1)N/N=C/c1cc([N+](=O)[O-])ccc1O	-7	5	57*	8	1	1	75*
COc1ccc(NC(=O)c2ccccc2F)cc1Cl	-14	-4	-1	-10	-2	-13	.
O=S(=O)(c1ccc(Cl)cc1)N1CCCC(c2nc(-c3ccc(F)cc3)no2)C1 (configuration not stated)	.	.	64*	.	.	.	46*
CCC12CN(C(=O)c3ccc([N+](=O)[O-])cc3)CC(CC)(CN(C(=O)c3ccc([N+](=O)[O-])cc3)C1)C2=O	-12	0	58*	30	.	.	38
O=C(Nc1nc(-c2ccc(S(=O)(=O)N3CCOCC3)cc2)cs1)c1ccccc1	-23	3	22	-102	-2	-1	.
CCN1C(=O)[C@H]2[C@@H](c3ccc(C)cc3)N3C(=O)N(c4cccc(F)c4)C(=O)[C@@]3(Cc3ccc(Cl)cc3)[C@H]2C1=O	.	.	44	.	.	.	.
CC(=O)N(C1=C(Cl)C(=O)c2ccccc2C1=O)C1CCCCC1	-10	8	80*	71*	.	.	71*
CC(C)C(N)c1csc(Nc2ccc(C(=O)NCCCO)cn2)n1 (configuration not stated)	.	.	-8	.	.	.	.
Cc1c(C(=O)Nc2ccc(-c3nnc4n3CCCCC4)cc2)oc2c1ccc1ccccc12	-16	0	78*	-36	-2	0	6
